Laboratory results: PubChem BioAssay (NCATS)
“And” between values parts separate entries of the source, which are not always exact repeats. Equal entries are not always repeated. Records with an inconclusive call do not appear. Some structures have more than one record in an assay (separate samples or runs), and their calls can disagree. The source made the active and inactive calls. The call rests on the fitted dose curve; in most records, active means well fitted cell-killing curve with a large enough effect; inconclusive means small, poorly fitted or top-dose-only effect; inactive means flat fitted curve, though single readings scatter.
On the % scale 0 is the no-effect control and ±100 the full control effect; potency means the concentration at half of the fitted maximal effect.

Experiment: Cell Viability - LYMP1-003 - Assay at 40 hr (AID 964); further: nearly all actives have a fitted effect of over 60% in size
Details: LYMP1-003 lymphoblastoid viability; series mostly up to 92.2 µM; activity change, negative = cytotoxic: at the top concentration
Text: NIH Chemical Genomics Center [NCGC]
NIH Molecular Libraries Screening Centers Network [MLSCN]
National Institutes of Environmental Health Sciences [NIEHS]
National Toxicology Program [NTP]
We have developed a 1536-well cell-based assay for quantitative high throughput screening (qHTS) against a number of cell lines to determine in vitro cytotoxicity of small molecules. This particular assay uses a human lymphoblastoid cell line (LYMP1-003) purchased from Coriell Institute for Medical Research.
NCGC Assay Protocol Summary:
The CellTiter-Glo luminescent cell viability assay (Promega) is a homogeneous method to measure the number of viable cells in culture. The end point readout of this assay is based on quantitation of intracellular ATP, an indicator of metabolic activity, using the luciferase reaction. Luciferase catalyzes the oxidation of beetle Luciferin to oxyluciferin and light in the presence of ATP. The luminescent signal is proportional to amount of ATP present.
Using the CellTiter-Glo luminescent cell viability assay, the amount of cellular ATP was measured in the lymphoblastoid cell line with complete culture medium following compound treatment for 40 hours. The assay was performed in opaque white Kalypsys 1536-well plates. In the screen, tetraoctylammonium bromide was used as positive control. Library compounds were measured for their ability to cause acute toxicity in the cell line, as reflected by a decrease in intracellular ATP levels, in a concentration-dependent manner. […] AC50 values were determined from concentration-response data modeled with the standard Hill equation.
qHTS protocol for CellTiter Glo lymphoblastoid cellular assay
[Step] [Parameter] [Value] [Description]
1. Reagent; 5 uL; 2500 lymphoblastoid cells/well
2. Time; 5 hr; 37 C incubation
4. Controls; 23 nL; Tetraoctylammonium bromide 6.4pM to 92 uM
5. Time; 40 hr; 37 C incubation
6. Reagent; 5 uL; CellTiter Glo reagent
7. Time; 30 min; Room Temperature
8. Detection; Luminescence; Viewlux plate reader
Keywords: cell viability, cytotoxicity, lymphoblastoid cell line, luminescence, NTPHTS, NTPHTS_NCGC, NIEHS, DSSTox, MLSMR, MLSCN, NIH Roadmap, qHTS, NCGC
With `CCCCCl` the “activity change, negative = cytotoxic” value was -2.96% (inactive). With `ClCC1CO1` (stereo unspecified) the “activity change, negative = cytotoxic” value was 1.65% (inactive). For `O=[N+]([O-])c1ccccc1`, the “activity change, negative = cytotoxic” value was -14.8% (inactive). With `O=C1CCO1` the “activity change, negative = cytotoxic” value was -22.9% (inactive). For `[O]=[Cd]`, the “activity change, negative = cytotoxic” value was -2.55% (inactive). With `CC(C)Nc1ccc(Nc2ccccc2)cc1` the Potency was 31.6 µM (active). With `Clc1ccccc1Cl` the “activity change, negative = cytotoxic” value was -2.18% (inactive). With `[Cl-].[Cl-].[Hg+2]` the Potency was 1 µM (active). With `O=CC=O` the “activity change, negative = cytotoxic” value was -13.7% (inactive). With `CCCCCCCCOC(=O)c1ccccc1C(=O)OCCCCCCCC` the “activity change, negative = cytotoxic” value was 5.94% (inactive). With `O=C(O)C(Cl)(Cl)Cl` the Potency was “inactive”. For `O=[N+]([O-])c1ccc(F)c([N+](=O)[O-])c1`, the “activity change, negative = cytotoxic” value was -10.8% (inactive). With `C[C@H]1CC[C@@H]2[C@@H](C)[C@H]3[C@H](C[C@H]4[C@@H]5CC=C6CC(O[C@@H]7O[C@H](CO)[C@H](O)[C@H](O[C@@H]8O[C@H](CO)[C@@H](O)[C@H](O)[C@H]8O)[C@H]7O[C@H]7O[C@@H](C)[C@H](O)[C@@H](O)[C@H]7O)CC[C@]6(C)[C@H]5CC[C@]34C)N2C1` (stereo partly specified) the Potency was 39.8 µM (active). For `S=C=S`, the “activity change, negative = cytotoxic” value was 1.83% (inactive). With `CC(C)(C)c1cc(O)ccc1O` the “activity change, negative = cytotoxic” value was -29.5% (inactive). With `O=C1C2CC=CCC2C(=O)N1SC(Cl)(Cl)Cl` (stereo unspecified) the Potency was 20 µM (active). For `CC(C)CCON=O`, the “activity change, negative = cytotoxic” value was -6.78% (inactive). With `COC1=CC(=O)O[C@@H](/C=C/c2ccccc2)C1` the “activity change, negative = cytotoxic” value was -7.33% (inactive). In the case of `C[C@]12CCC(=O)C[C@@H]1CC[C@@H]1[C@@H]2CC[C@]2(C)[C@@H](O)CC[C@@H]12`, the “activity change, negative = cytotoxic” value is reported as -15.6% (inactive). In the case of `ClC=C(Cl)Cl`, the “activity change, negative = cytotoxic” value is reported as -9.21% (inactive). With `O=Cc1ccco1` the “activity change, negative = cytotoxic” value was -4.43% (inactive). For `O=C/C=C/c1ccccc1`, the Potency was “inactive”. With `C=CCN=C=S` the “activity change, negative = cytotoxic” value was -3.17% (inactive). For `NNC(N)=O`, the “activity change, negative = cytotoxic” value was -2.55% (inactive). With `Oc1cc(Cl)c(Cl)cc1Cl` the “activity change, negative = cytotoxic” value was -1.11% (inactive). For `CCOC(=O)c1ccccc1C(=O)OCC`, the Potency was “inactive”. For `C[C@H]1CCC[C@H](O)CCCCCc2cc(O)cc(O)c2C(=O)O1`, the “activity change, negative = cytotoxic” value was -2.12% (inactive). In the case of `ClC(Cl)(Cl)Cl`, the Potency is reported as “inactive”. With `COc1ccc2c(c1OC)C(=O)OC2C1c2cc3c(cc2CCN1C)OCO3` (stereo unspecified) the “activity change, negative = cytotoxic” value was -0.79% (inactive). With `[O]=[Cr](=[O])([OH])[O][Cr](=[O])(=[O])[OH]` the Potency was “inactive and 39.8 µM (active) and 25.1 µM (active)”. In the case of `O=C1C=CC(=O)C=C1`, the “activity change, negative = cytotoxic” value is reported as -17.8% (inactive).
